In the library only some 5.1% were active in any assay of this set; here they are far more common.
CRFBP-R2 block: antagonists of CRF-BP/CRF-R2 complex, primary screen, cell-based, HEK293, calcium dye fluorescence, uHTS; inhibition, % at 11.8 µM; actives 0.59% (n = 350,000); CRF-induced calcium fluorescence;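 active = inhibition of the ligand-induced calcium signal above about 50% at the single tested concentration, limit read from the data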
CRFBP-R2 agonist: agonists of CRF-BP/CRF-R2 complex, primary screen, cell-based, HEK293, calcium dye fluorescence, uHTS; actives 0.46% (n = 350,000); calcium dye fluorescence (FLIPR); percent of saturating CRF peptide response; activation, % at 13.2 µM;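 active = activation of at least 50%, plus an integration ratio under a set limit after plate pattern correction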;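 also: plate controls were neutral control wells without compound for no effect and CRF at EC100 for full effect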
MPTP block: mitochondrial permeability transition pore inhibitors, primary screen, biochemical, isolated mouse mitochondria, absorbance | Ca2+ swelling absorbance, 30 min | inhibition, % at 10 µM | actives 1.4% (n = 360,000) | AID 602449, 2012;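 active = inhibition of 50% or more, scaled per plate between neutral and stimulator controls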;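 also: 0% = DMSO wells given calcium and 100% = 1 mM EGTA wells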
ANO1 block: TMEM16A chloride channel inhibitors, primary screen, cell-based, HTS; Anoctamin-1 (Mus musculus), Q8BHY3; normalized B-score (activity score, 25-100; higher = stronger inhibition) at 10 µM; HEK293 TMEM16A/YFP iodide influx fluorescence, ionomycin; actives 1.2% (n = 310,000);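 active = ratio plate-corrected score three or more library SD toward inhibition, starting fluorescence score within five deviations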;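 also: score derived from kinetic fluorescence span divided by baseline fluorescence per well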
GRIN3A LBD mod: binders of NR3A ligand-binding domain, primary screen, biophysical, differential scanning fluorimetry, uHTS; AID 1259313, 2017; Tm shift relative to glycine control, % at 25 µM; NR3A LBD differential scanning fluorimetry, Tm shift; 0% = protein alone, 100% = glycine-bound protein; actives 2.5% (n = 340,000);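 active = melting temperature shift of at least 10% of the positive control shift, at one fixed dose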
ANO1 activ: TMEM16A chloride channel activators or potentiators, primary screen, cell-based, HTS. actives 0.3% (n = 340,000). Anoctamin-1 (Mus musculus), Q8BHY3. B-score at 10 µM. HEK293 TMEM16A/YFP-H148Q/I152L, iodide quench fluorescence; active compounds read low. AID 623877, 2012;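 active = fluorescence-ratio B-score plate-corrected deviation score at least 3 library SD below zero, with starting fluorescence score within 5 deviations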;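 also: channel opened by trigger with iodide after compound preincubation; score built on the fluorescence ratio of max minus min over baseline; more negative score means more quench and so TMEM16A activation or potentiation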
TMEM16A reconf: TMEM16A chloride channel inhibitors, confirmation, cell-based, re-confirmation | shares compounds with ANO1 block | HEK293 TMEM16A/YFP-H148Q, iodide quench fluorescence; ionomycin added to raise cell calcium | inhibition, % at 10 µM | actives 39% (n = 2,300) | AID 652189, 2013;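 active = mean duplicate percent inhibition, scaled so buffer wells are 0 and the reference blocker 100, over three buffer SD above buffer mean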
TMEM16A Ca cntr: calcium mobilization in TMEM16A/YFP HEK293 cells, confirmation, counter-screen for TMEM16A inhibitor project; calcium response (% of ionomycin), % at 10 µM; AID 652231, 2013; actives 2% (n = 2,300); Fluo4 calcium mobilization; shares compounds with ANO1 block;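 active = duplicate-averaged calcium signal over 20% of the ionomycin maximum, relative to buffer baseline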;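 also: each well's signal is peak minus trough fluorescence divided by its pre-addition baseline; 0% = buffer wells and 100% = ionomycin wells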
YFP-HEK293 quench: iodide YFP quench changes in parental YFP-HEK293, counter-screen for TMEM16A inhibitor project, cell-based; shares compounds with ANO1 block; ionomycin; YFP ratio F(max-min)/F0 at 10 µM; 2,300 tested, under 10 active; AID 652233, 2013;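 active = yellow fluorescent protein signal ratio exceeding the buffer control mean by over 5 SD of those controls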;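 also: ratio is mean of duplicate wells from kinetic YFP trace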
ClC-1 inh: ClC-1 chloride channel inhibition, selectivity assay for TMEM16A inhibitor project, cell-based, voltage-dependent ClC-1. CHO ClC-1-YFP, iodide influx fluorescence quench; iodide control reads 0, buffer control 100. shares compounds with ANO1 block. ratio percent, % at 10 µM. AID 652236, 2013. 2,300 tested, under 10 active;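 active = duplicate-mean ratio percent above the mean of iodide-only control wells, which defines zero, plus 5 of their SD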;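 also: higher percent means stronger block of ClC-1 iodide influx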
Target sequence (P35524 whole entry, looked up): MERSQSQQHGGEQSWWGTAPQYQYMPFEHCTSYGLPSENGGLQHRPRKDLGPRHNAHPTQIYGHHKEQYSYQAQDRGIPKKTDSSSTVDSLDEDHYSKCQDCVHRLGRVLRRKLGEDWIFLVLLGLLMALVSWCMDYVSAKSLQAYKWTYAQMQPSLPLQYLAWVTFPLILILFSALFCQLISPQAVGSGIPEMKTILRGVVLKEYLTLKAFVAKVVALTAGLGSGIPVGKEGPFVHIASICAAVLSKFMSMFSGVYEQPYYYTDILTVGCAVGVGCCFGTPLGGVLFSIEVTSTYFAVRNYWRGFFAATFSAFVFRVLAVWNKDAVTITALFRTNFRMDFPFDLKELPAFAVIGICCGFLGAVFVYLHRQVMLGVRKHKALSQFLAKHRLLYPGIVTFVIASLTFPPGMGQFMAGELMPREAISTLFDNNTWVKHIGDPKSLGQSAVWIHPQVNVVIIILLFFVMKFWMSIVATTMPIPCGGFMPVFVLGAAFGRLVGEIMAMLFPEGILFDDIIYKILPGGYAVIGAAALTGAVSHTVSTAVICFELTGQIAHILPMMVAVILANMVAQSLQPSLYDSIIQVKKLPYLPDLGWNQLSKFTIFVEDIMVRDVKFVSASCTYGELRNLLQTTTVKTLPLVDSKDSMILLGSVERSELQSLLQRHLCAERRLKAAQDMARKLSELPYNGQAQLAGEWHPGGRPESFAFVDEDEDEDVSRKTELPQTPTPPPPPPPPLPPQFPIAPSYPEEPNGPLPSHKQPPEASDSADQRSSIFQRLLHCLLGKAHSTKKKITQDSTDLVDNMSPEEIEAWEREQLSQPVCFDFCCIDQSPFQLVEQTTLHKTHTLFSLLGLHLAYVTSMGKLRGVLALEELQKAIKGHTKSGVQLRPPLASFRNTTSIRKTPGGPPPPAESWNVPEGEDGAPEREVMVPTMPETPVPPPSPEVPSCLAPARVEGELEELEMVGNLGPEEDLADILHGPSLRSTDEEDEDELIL
* marks the source's active call; other numbers are inactive results.

What do the screens show for `O=Cc1cn(-c2ccccc2)nc1-c1cc2c(ccc3ccccc32)oc1=O`?
CRFBP-R2 block: 5; CRFBP-R2 agonist: 1; MPTP block: -2; ANO1 block: 25*; GRIN3A LBD mod: 6; ANO1 activ: inactive; TMEM16A reconf: inactive; TMEM16A Ca cntr: inactive; YFP-HEK293 quench: -0.95; ClC-1 inh: -8

What do the screens show for `Cc1nc(C)c(-c2csc(Nc3cccc(O)c3)n2)s1`?
CRFBP-R2 block: 19; CRFBP-R2 agonist: -1; MPTP block: 3; ANO1 block: 100*; GRIN3A LBD mod: 20*; ANO1 activ: inactive; TMEM16A reconf: 38%*; TMEM16A Ca cntr: inactive; YFP-HEK293 quench: -0.81; ClC-1 inh: -8

What do the screens show for `Nc1nc(SCC(=O)N2CCc3ccccc3C2)[nH]c(=O)c1-c1ccccc1`?
CRFBP-R2 block: 16; CRFBP-R2 agonist: 0; MPTP block: 0; ANO1 block: inactive; GRIN3A LBD mod: 1; ANO1 activ: inactive; TMEM16A reconf: inactive; TMEM16A Ca cntr: inactive; YFP-HEK293 quench: -1; ClC-1 inh: -15

What do the screens show for `O=C(Nc1nnc(-c2ccccc2)s1)c1cc(S(=O)(=O)N2CCOCC2)c(Cl)cc1Cl`?
CRFBP-R2 block: 25; CRFBP-R2 agonist: 3; MPTP block: 47; ANO1 block: 25*; GRIN3A LBD mod: -2; ANO1 activ: inactive; TMEM16A reconf: inactive; TMEM16A Ca cntr: inactive; YFP-HEK293 quench: -1.2; ClC-1 inh: -4

Results for COCCNC(=O)c1cccc(OC2CCN(Cc3ccc(F)cc3OC)CC2)c1 ?
CRFBP-R2 block: 5; CRFBP-R2 agonist: -3; MPTP block: 0; ANO1 block: inactive; GRIN3A LBD mod: -2; ANO1 activ: inactive

How did Cc1cc(S(=O)(=O)Nc2ccc3cn[nH]c3c2)c(C)cc1Cl do in these assays?
CRFBP-R2 block: -28; CRFBP-R2 agonist: 2; MPTP block: 4; ANO1 block: 25*; GRIN3A LBD mod: -10; ANO1 activ: inactive; TMEM16A reconf: 16%*; TMEM16A Ca cntr: inactive; YFP-HEK293 quench: -0.96; ClC-1 inh: -12

How did CC(c1ccccc1)n1ccnc1CO (configuration not stated) do in these assays?
CRFBP-R2 block: 11; CRFBP-R2 agonist: -1; MPTP block: -1

How did O=C(C1CCC(CNS(=O)(=O)c2ccccc2)CC1)N1CCOCC1 (configuration not stated) do in these assays?
CRFBP-R2 block: 20; CRFBP-R2 agonist: -4; MPTP block: 0; ANO1 block: 25*; GRIN3A LBD mod: 2; ANO1 activ: inactive; TMEM16A reconf: inactive; TMEM16A Ca cntr: inactive; YFP-HEK293 quench: -1; ClC-1 inh: -8

What do the screens show for `Cc1onc(-c2ccccc2)c1C(=O)NC(=S)NNC(=O)c1cc(-c2ccc(F)cc2)n[nH]1`?
CRFBP-R2 block: 11; CRFBP-R2 agonist: 0; MPTP block: 2; ANO1 block: 25*; GRIN3A LBD mod: 10; ANO1 activ: inactive; TMEM16A reconf: inactive; TMEM16A Ca cntr: inactive; YFP-HEK293 quench: -0.84; ClC-1 inh: 2

What do the screens show for `CC1CCN(C(=O)CSCC(=O)Nc2nc(-c3cccs3)cs2)CC1`?
CRFBP-R2 block: 11; CRFBP-R2 agonist: 0; MPTP block: 0; ANO1 block: 100*; GRIN3A LBD mod: 4; ANO1 activ: inactive; TMEM16A reconf: inactive; TMEM16A Ca cntr: inactive; YFP-HEK293 quench: -1; ClC-1 inh: -16

What do the screens show for `O=C(Nc1cccnc1)c1ccccc1-c1nc(-c2ccccc2F)no1`?
CRFBP-R2 block: -21; CRFBP-R2 agonist: 0; MPTP block: -1; ANO1 block: 25*; GRIN3A LBD mod: 0; ANO1 activ: inactive; TMEM16A reconf: inactive; TMEM16A Ca cntr: inactive; YFP-HEK293 quench: -0.86; ClC-1 inh: -12

What do the screens show for `CCNC(=O)C1CC(=O)N(c2ccc(Br)cc2)C1` (configuration not stated)?
CRFBP-R2 block: 12; CRFBP-R2 agonist: 1; MPTP block: -3; ANO1 block: inactive; GRIN3A LBD mod: 1; ANO1 activ: inactive; TMEM16A reconf: inactive; TMEM16A Ca cntr: inactive; YFP-HEK293 quench: -0.97; ClC-1 inh: -4

How did c1nc(NCC2CCCO2)c2[nH]cnc2n1 (configuration not stated) do in these assays?
CRFBP-R2 block: -10; CRFBP-R2 agonist: 0; MPTP block: -2; ANO1 block: 25*; GRIN3A LBD mod: 1; ANO1 activ: inactive; TMEM16A reconf: inactive; TMEM16A Ca cntr: inactive; YFP-HEK293 quench: -1; ClC-1 inh: -14

Results for CCSc1ccc(C(=O)NCC(=O)O)cc1 ?
CRFBP-R2 block: 8; CRFBP-R2 agonist: 0; MPTP block: 2; ANO1 block: inactive; GRIN3A LBD mod: 0; ANO1 activ: inactive

What do the screens show for `OC[C@@H]1CN(Cc2ccncc2)C[C@H](n2cnc3c(NCc4ccco4)ncnc32)O1`?
MPTP block: 0

What do the screens show for `CC(c1ccco1)N(C(=O)c1ccccc1NS(=O)(=O)c1ccc(Cl)c([N+](=O)[O-])c1)c1ccccn1` (configuration not stated)?
CRFBP-R2 block: 52*; CRFBP-R2 agonist: 15; MPTP block: 46; ANO1 block: 100*; GRIN3A LBD mod: -2; ANO1 activ: inactive; TMEM16A reconf: 26%*; TMEM16A Ca cntr: inactive; YFP-HEK293 quench: -0.91; ClC-1 inh: -22
